This is part of a sample that, as a whole, favours compounds with a hit. Of some 79,000 tested, about 15% had one in any assay. A number with no mark means an inactive call. Activity calls are given as the source filed them. Rule as the data show it: active = growth inhibition above about 70%; inactive = the rest.
Tests used:
[1] = NCI Yeast Anticancer Drug Screen. Data for the rad50 strain (AID 155);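 also: 0% = growth of vehicle-only cultures of the same strain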; conditions: S. cerevisiae rad50 strain growth inhibition, stronger effect = higher value
Procedure, shortened: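 Yeast carrying a defined DNA repair defect were exposed to test compounds, and growth was compared with vehicle-treated controls to give percent inhibition.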

[2] = NCI Yeast Anticancer Drug Screen. Data for the mec2-1 strain (AID 157); conditions: S. cerevisiae mec2-1 strain, stronger effect = higher value
Procedure, shortened: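 Each compound was tested on mec2-1 yeast, a strain altered in DNA damage repair or cell cycle control. Growth inhibition is reported relative to vehicle.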

[3] = NCI Yeast Anticancer Drug Screen. Data for the sgs1 mgt1 strain (AID 161);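 also: 0% = growth of cultures given vehicle only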; conditions: S. cerevisiae sgs1 mgt1 strain, stronger effect = higher value
Procedure, shortened: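 Inhibition of yeast growth, normalised to vehicle-treated controls, is reported for a strain bearing genetic alterations in DNA damage repair.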

[4] = NCI Yeast Anticancer Drug Screen. Data for the cln2 rad14 strain (AID 165);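 also: 0% = growth equal to vehicle treated cultures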; conditions: S. cerevisiae cln2 rad14 strain, stronger effect = higher value
Procedure, shortened: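 Test compounds were added to cln2 rad14 yeast cultures; inhibition of growth was then determined by comparison with vehicle treatment.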

[5] = NCI Yeast Anticancer Drug Screen. Data for the bub3 strain (AID 167); conditions: S. cerevisiae bub3 mutant strain, stronger effect = higher value
Procedure, shortened: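 Compounds were applied to a genetically altered yeast strain carrying a cell-cycle control defect. Growth inhibition was scored against vehicle-treated controls.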

[6] = NCI Yeast Anticancer Drug Screen. Data for the mlh1 rad18 strain (AID 175); conditions: S. cerevisiae mlh1 rad18 strain growth inhibition, stronger effect = higher value
Procedure, shortened: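 Inhibition values reflect reduced growth of mutant yeast versus vehicle-treated controls following compound exposure; the mutations affect DNA damage repair.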

[7] = at 5.0 µM (retest, dose inferred, filed as 0.5)
[8] = at 50.0 µM (retest, dose inferred, filed as 5.0)

Row | SMILES | growth inhibition [1, 7] | growth inhibition [1, 8] | growth inhibition ([1]; at 50.0 µM) | growth inhibition [2, 7] | growth inhibition [2, 8] | growth inhibition ([2]; at 50.0 µM) | growth inhibition [3, 7] | growth inhibition [3, 8] | growth inhibition ([3]; at 50.0 µM) | growth inhibition [4, 7] | growth inhibition [4, 8] | growth inhibition ([4]; at 50.0 µM) | growth inhibition [5, 7] | growth inhibition [5, 8] | growth inhibition ([5]; at 50.0 µM) | growth inhibition [6, 7] | growth inhibition [6, 8] | growth inhibition ([6]; at 50.0 µM)
1 | Cc1cc(C(=O)CBr)c(CN2C(=O)c3ccccc3C2=O)c(=O)n1C | 17% | 98% (active) | 63.3% | 49% | 99% (active) | 12.3% | 25% | 99% (active) | 74.3% (active) | 11% | 98% (active) | 2% | 18% | 98% (active) | 31.2% | 64% | 99% (active) | 38%
2 | CNc1ccc(F)cc1SSc1cc(F)ccc1NC | 97% (active) | 98% (active) | 99% (active) | 94% (active) | 99% (active) | 99.5% (active) | 95% (active) | 99% (active) | 99.4% (active) | 10% | 99% (active) | 99% (active) | 38% | 99% (active) | 99.2% (active) | 97% (active) | 99% (active) | 99.2% (active)
3 | O=C(c1ccccc1)N(C(=S)N(C(=O)c1ccccc1)c1ccccc1)c1ccccc1 | -3% | 12% | 99% (active) | -1% | -2% | 99.7% (active) | 1% | -4% | 99.2% (active) | 3% | -7% | 98.8% (active) | 0% | -3% | 99% (active) | -1% | -3% | 99.1% (active)
4 | CCOC(=O)CSc1c(C(=O)OCC)c(=O)n(-c2ccccc2)c(=S)n1-c1ccccc1 | 60% | 90% (active) | 85.2% (active) | 44% | 89% (active) | 87.2% (active) | 75% (active) | 94% (active) | 87.8% (active) | 54% | 91% (active) | 80.8% (active) | 31% | 90% (active) | 85.8% (active) | 74% (active) | 89% (active) | 81.8% (active)
5 | Nc1nc2ccccc2cc1C(=O)O | -162% | -150% | -2.25% | -49% | -47% | 19.3% | -61% | -55% | -7.95% | -54% | -48% | 63.5% | -69% | -70% | 12.5% | -140% | -107% | 3.9%
6 | C[N+](C)(C)CCCCCCCCCCC(=O)N/N=C/c1ccc([N+](=O)[O-])o1 | 6% | 8% | 9.85% | 2% | 7% | 4.35% | 6% | 18% | 48.9% | 2% | 2% | 32.3% | 0% | -3% | -3.85% | 9% | 15% | 64.6%
7 | OC1c2cccn2-c2cc(Cl)ccc2SC1c1ccccc1 (centres undefined) | 2% | 97% (active) | 97% (active) | 1% | 98% (active) | 82.3% (active) | 15% | 97% (active) | 96.2% (active) | -7% | 97% (active) | 93.2% (active) | 24% | 97% (active) | 95.6% (active) | 8% | 97% (active) | 94.8% (active)
8 | CC1CCCCN(CCN(Cc2ccccc2)c2ccccc2)C1 (centres undefined) | -1% | 32% | 58.1% | 2% | 29% | 45.9% | 10% | 75% (active) | 73.8% (active) | 4% | 37% | 80.8% (active) | 5% | 52% | 58% | 8% | 42% | 54.1%
9 | Cc1cc(N(CCCOS(C)(=O)=O)CCCOS(C)(=O)=O)ccc1C=Nc1cc(Br)c(O)c(Br)c1 | -5% | 33% | 41% | 36% | 7% | 21.3% | -3% | 27% | 86.1% (active) | -3% | -5% | 4.8% | 0% | 41% | 34.8% | -2% | 41% | 68.4%
10 | CC(=O)Oc1c(C)cc([N+](=O)[O-])cc1[N+](=O)[O-] | -11% | 99% (active) | 99.7% (active) | 1% | 99% (active) | 99.8% (active) | 11% | 99% (active) | 99.8% (active) | 16% | 99% (active) | 98.9% (active) | 9% | 99% (active) | 99% (active) | 16% | 99% (active) | 99.7% (active)
11 | CC(C)N1C(=O)C=CC1=O | 6% | 67% | 93.7% (active) | 7% | 60% | 98.8% (active) | 7% | 53% | 52.1% | 2% | 57% | 57% | 1% | 75% (active) | 46.6% | 3% | 60% | 54%
12 | CC(c1ccccc1)[P+](c1ccccc1)(c1ccccc1)c1ccccc1 (centres undefined) | 5% | 97% (active) | 97.8% (active) | 13% | 97% (active) | 97.5% (active) | 11% | 98% (active) | 97.7% (active) | -4% | 95% (active) | 96.8% (active) | 6% | 99% (active) | 96.1% (active) | 16% | 97% (active) | 98% (active)
13 | CC(C)c1ccc(CN(CCO)Cc2ccc(C(C)C)cc2)cc1 | 7% | 84% (active) | 97.2% (active) | 3% | 88% (active) | 75.6% (active) | 6% | 95% (active) | 97.1% (active) | 7% | 87% (active) | 77.3% (active) | 7% | 97% (active) | 98.6% (active) | 8% | 91% (active) | 81.8% (active)
14 | O=C(Oc1ccc(Cl)cc1)Oc1ccc(Cl)cc1 | -13% | 16% | 3.55% | -10% | 4% | 16.7% | 0% | 25% | 14.3% | -2% | 36% | 16.9% | -1% | -23% | 18.3% | 6% | 12% | 17.1%
15 | O=P1(O)c2ccccc2CS(=O)(=O)Cc2ccccc21 | 34% | 31% | 21.4% | 21% | 24% | -11.1% | 26% | 53% | -24.2% | 16% | 29% | -13.2% | 16% | 46% | -19.8% | 35% | 43% | -42.8%
16 | O=C(O)Cc1cccc(O)c1 | 0% | -3% | 10.5% | 3% | -1% | 41.9% | -3% | -4% | -1.9% | -8% | 1% | 35.1% | -1% | 1% | 5.8% | 0% | -3% | -0.1%
17 | CC(=O)N1CCCC2=C1CCCCCCCCCC2 | -7% | 4% | 49.4% | -6% | -5% | 27.9% | -3% | 1% | 70.6% (active) | 3% | -9% | 22.9% | -12% | -21% | 29.2% | -6% | -2% | 13.8%
18 | Clc1ccc(/C(=C/c2ccccc2)Cn2ccnc2)cc1 | 88% (active) | 93% (active) | 75.6% (active) | 64% | 86% (active) | 78.8% (active) | 86% (active) | 90% (active) | 75% (active) | 85% (active) | 83% (active) | 70.5% (active) | 70% (active) | 93% (active) | 81% (active) | 83% (active) | 90% (active) | 78.5% (active)

Source: PubChem BioAssay (NCI)
